Measurements: PubChem BioAssay
Where “and” joins values, the source holds several entries; their conditions need not be identical. Identical values can stand only once. Records with an inconclusive call do not appear. Calls of active or inactive are those of the source. Unless noted, cut-off not given; nearly all actives show AC50 up to about 26 µM.

How the values were obtained:
[1] = compounds altering circadian rhythm period length – cell-based, LOPAC library, luminescence reporter (AID 2774; call rule not given here;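 further: values are relative to mean of DMSO wells on each plate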); settings: circadian reporter cells, at 7 µM, actives lie on both sides
[2] = test system: Hepatitis C virus NS3 helicase; test: blockers of NS3h binding to ssDNA – biochemical, fluorescence polarization, LOPAC1280 library, primary screen (AID 687035; in the data active means inhibition above about 37%); settings: Purified HCV NS3 helicase, Cy5-dT15 ssDNA binding fluorescence polarization; stronger effect = higher value; concentration not given here
[3] = compounds altering Cy5-DNA-NS3h complex signal – biochemical, LOPAC1280, artefact control for HCV NS3 helicase inhibitor project (AID 687037; call rule not given here); settings: Cy5-DNA-NS3h complex fluorescence interference counterscreen
[4] = test system: Aerobactin synthetase IucA (Klebsiella pneumoniae, hypervirulent); test: biochemical IucA inhibition screen of LOPAC library by absorbance (AID 1346212; call rule not given here;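 further: 100% = no compound wells and 0% = no enzyme wells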); settings: IucA enzyme assay, absorbance (OD) readout; stronger effect = lower value;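 tested at 8 µM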
[5] = viability loss with induced miR-34 in A549 – imaging, A549 dox-inducible miR-34, nuclei and caspase counts, primary screen (AID 1347080;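 active means compounds whose cell count with miR-34 switched on is under 0.7 times the count with it off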); settings: A549 miR-34 inducible, Hoechst nuclei count, 48 h
[6] = galactose survival enhancers in mitochondrial complex I cybrids – cell-based, galactose medium, ATP luminescence, primary screen (AID 1645843;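 active means z-score of at least 1.8 in each of two replicates, scored against plate mean and spread of sample wells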;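 further: positive z means more ATP and so rescue of galactose-driven cybrid death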); settings: complex I mutant cybrid cells, 72 h, stronger effect = higher value
[7] = blockers of cellular phospholipid synthesis – cell-based, LOPAC library, screen 4, primary screen (AID 1347384; call rule not given here); settings: animal cells, phospholipid biosynthesis inhibition screen; at 10 µM
[8] = viability loss in pontine glioma line – cell-based, SU-DIPG-XVII, MIPE5.0, CellTiter-Glo, qHTS, dose response (AID 1347060); settings: CellTiter-Glo ATP luminescence;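 on AC50: cells exposed to compound for 48 hours before viability readout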
[9] = viability loss in pontine glioma line – cell-based, SU-DIPG-XIII, MIPE4.0, CellTiter-Glo, qHTS, dose response (AID 1347061; cut-off not given, nearly all actives have AC50 up to about 37 µM;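 further: cells exposed to compound for 48 hours before readout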); settings: CellTiter-Glo ATP luminescence
[10] = viability loss in pontine glioma line – cell-based, JHH-DIPG-1, MIPE4.0, CellTiter-Glo, qHTS, dose response (AID 1347062; cut-off not given, nearly all actives have AC50 up to about 27 µM;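 on AC50: cells exposed to compound for two days before readout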); settings: JHH-DIPG-1 viability, CellTiter-Glo ATP luminescence
[11] = viability loss in pontine glioma line – cell-based, SU-DIPG-IV, MIPE4.0, CellTiter-Glo, qHTS, dose response (AID 1347063; cut-off not given, nearly all actives have AC50 up to about 30 µM;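 further: compound exposure lasted 48 hours before the viability readout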); settings: CellTiter-Glo ATP luminescence
[12] = viability loss in pontine glioma line – cell-based, SU-DIPG-XIII, MIPE5.0, CellTiter-Glo, qHTS, dose response (AID 1347064; cut-off not given, nearly all actives have AC50 up to about 23 µM;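 on AC50: cells exposed to compound for 48 hours before the viability read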); settings: CellTiter-Glo ATP luminescence
[13] = viability loss in pontine glioma line – cell-based, SU-DIPG-XXV, MIPE5.0, CellTiter-Glo, qHTS, dose response (AID 1347065); settings: CellTiter-Glo ATP luminescence;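 further: cells exposed to compound for 48 hours before ATP readout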
[14] = growth inhibition of DIPG cells – cell-based, MIPE4.0 library, CellTiter-Glo luminescence, qHTS (AID 1347066; cut-off not given, nearly all actives have AC50 up to about 30 µM;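 further: cells exposed to compound for 48 hours before readout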); settings: SU-DIPG-VI viability, CellTiter-Glo ATP luminescence
[15] = JHH-DIPG-1 glioma cell viability, MIPE5.0 library, CellTiter-Glo luminescence, qHTS (AID 1347067); settings: JHH-DIPG-1 glioma viability, CellTiter-Glo ATP luminescence;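 further: cells exposed to compound for 48 hours before readout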
[16] = growth inhibition of DIPG cells – cell-based, MIPE5.0 library, qHTS (AID 1347068; cut-off not given, nearly all actives have IC50 up to about 30 µM;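 on IC50: cells exposed to compound for 48 hours before viability readout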); settings: SU-DIPG-XXV viability
[17] = MELAS cybrid and Rieske KO viability enhancers – cell-based, MELAS cybrids, Rieske KO mouse fibroblasts, CellTiter-Glo, primary screen (AID 1508586;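 active means mean z-score across replicates of 1.96 or higher in either the MELAS or the Rieske mutant cell line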;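 further: z relative to plate mean and SD of compound and empty wells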); settings: low glucose
[18] = compounds altering HSF1 focus formation in cells – imaging, Selleck Cancer Library (AID 1347162; in the data active means plate-normalised HSF1 focus index below about 0.46); settings: human cells, HSF1 nuclear foci imaging, at 10 µM; SSMD: measured here: HSF1 foci SSMD mean; cell count: measured here: cell number; plate-normalised HSF1 focus index: stronger effect = lower value
[19] = compounds altering viability of human ES cells (AID 493140; call rule not given here;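 further: cells exposed to compounds for four days before counting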); settings: human embryonic stem cell survival screen; stronger effect = higher value
[20] = P. berghei load reduction in hepatocytes – cell-based, HepG2, luciferase luminescence, HepG2 viability, primary screen (AID 624349; in the data active means parasite load remaining mostly below about 12%, no sharp cut-off; inactive means mostly above about 10%;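 further: 100% = mean of DMSO negative control wells on the same plate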); settings: P. berghei liver stage in HepG2, luciferase luminescence, concentration not given here; parasite load remaining: stronger effect = lower value; viability: measured here: HepG2 viability without parasites
[21] = measured here: relative caspase fold change +Dox/-Dox
[22] = measured here: total cells with miR-34 induction, stronger effect = lower value
[23] = measured here: total cells without miR-34 induction
[24] = stronger effect = lower value, cell number ratio, induced over uninduced
[25] = MELAS cybrid survival, CellTiter-Glo 48 h, stronger effect = higher value
[26] = Rieske KO mouse fibroblast survival, CellTiter-Glo 72 h

SMILES: CC(=O)OCC1=C(C(=O)[O-])N2C(=O)[C@@H](NC(=O)CCC[C@@H](N)C(=O)[O-])[C@H]2SC1.[Zn+2]
- period change [1]: -0.01 h (inactive)
- inhibition [2]: 0% (inactive)
- fluorescence ratio (interference) [3]: 0.9 (inactive)
- remaining activity [4]: 102% (inactive)
- fold change ([5]; stronger effect = lower value): 1.04 (inactive)
- fold change [5, 21]: 1.44
- cell count [5, 22]: 10400
- cell count [5, 23]: 10000
- z-score [6]: -0.275 (inactive)

SMILES: CC(C)[C@H]1CN[C@H](C(=O)O)[C@H]1CC(=O)O
- inhibition [2]: 1% (inactive)
- fluorescence ratio (interference) [3]: 1 (inactive)
- remaining activity [4]: 93.8% (inactive)
- fold change ([5]; stronger effect = lower value): 0.952 (inactive)
- fold change [5, 21]: 0.99
- cell count [5, 22]: 9550
- cell count [5, 23]: 10000
- outcome [7]: inactive
- z-score [6]: 0.11 (inactive)

SMILES: COc1ccc2c3c1O[C@H]1C(=O)CC[C@@]4(O)C(C2)N(CC2CC2)CCC314 (stereo partly drawn)
- period change [1]: -0.115 h (inactive)
- remaining activity [4]: 120% (inactive)

SMILES: C[C@H](Cc1ccc2c(c1)OC(C(=O)O)(C(=O)O)O2)NC[C@H](O)c1cccc(Cl)c1
- period change [1]: 0.1 h (inactive)
- inhibition [2]: -3% (inactive)
- fluorescence ratio (interference) [3]: 1 (inactive)
- remaining activity [4]: 117% (inactive)
- fold change [5, 24]: 1.02 (inactive)
- fold change [5, 21]: 1.78
- cell count [5, 22]: 10500
- cell count [5, 23]: 10300
- z-score [6]: 0.755 (inactive)

SMILES: CC1Cc2cc3c(cc2C(c2ccc(N)cc2)=NN1)OCO3 (stereo not drawn)
- period change [1]: 0.09 h (inactive)
- remaining activity [4]: 102% (inactive)

SMILES: Cc1cc([C@@H]2CCCN2C)on1
- inhibition [2]: -6% (inactive)
- fluorescence ratio (interference) [3]: 1 (inactive)
- remaining activity [4]: 91.6% (inactive)
- fold change ([5]; stronger effect = lower value): 0.924 (inactive)
- fold change [5, 21]: 1.47
- cell count [5, 22]: 9420
- cell count [5, 23]: 10200
- outcome [7]: inactive
- z-score [6]: 0.41 (inactive)

SMILES: CCN1CCN(C(=O)Cc2ccc(Nc3ncc(F)c(Nc4ccc(C(=O)Nc5ccccc5Cl)cc4)n3)cc2)CC1
- AC50 [8]: 1.86 µM (active)
- outcome [9]: inactive
- AC50 [10]: 10.5 µM (active)
- AC50 [11]: 8.33 µM (active)
- AC50 [12]: 6.61 µM (active)
- AC50 [13]: 1.05 µM (active)
- AC50 [14]: 5.9 µM (active)
- AC50 [15]: 3.72 µM (active)
- IC50 [16]: 23.5 µM (active)
- fold change [5, 24]: 0.811 (inactive)
- fold change [5, 21]: 0.731
- cell count [5, 22]: 705
- cell count [5, 23]: 869
- z-score [17, 25]: 2.83 (active)
- z-score [17, 26]: -1.29

SMILES: Clc1ccccc1C(c1ccccc1)(c1ccccc1)n1cccn1
- AC50 [8]: 23.5 µM (active)
- outcome [9]: inactive
- AC50 [13]: 33.2 µM (active)
- outcome [14]: inactive
- AC50 [15]: 23.5 µM (active)
- outcome [16]: inactive

SMILES: N=C1NC(=O)N2CC12 (stereo not drawn)
- outcome [8]: inactive
- outcome [9]: inactive
- AC50 [10]: 2.09 µM (active)
- outcome [12]: inactive
- outcome [13]: inactive
- outcome [15]: inactive
- outcome [16]: inactive

SMILES: COC(=O)[C@]12CCC(C)(C)C[C@H]1[C@H]1C(=O)C=C3[C@@]4(C)C=C(C#N)C(=O)C(C)(C)[C@@H]4CC[C@@]3(C)[C@]1(C)CC2
- AC50 [8]: 3.72 µM (active)
- AC50 [9]: 2.64 µM (active)
- AC50 [10]: 0.59 µM (active)
- AC50 [11]: 0.469 µM (active)
- AC50 [12]: 3.72 µM (active)
- AC50 [13]: 2.09 µM (active)
- AC50 [14]: 0.743 µM (active)
- AC50 [15]: 0.833 µM (active)
- IC50 [16]: 10.5 µM (active)

SMILES: O=C(Oc1ccc([N+](=O)[O-])cc1)N1CCC(C(O)(c2ccc3c(c2)OCO3)c2ccc3c(c2)OCO3)CC1
- outcome [8]: inactive
- outcome [9]: inactive
- outcome [10]: inactive
- outcome [11]: inactive
- outcome [12]: inactive
- outcome [13]: inactive
- outcome [14]: inactive
- outcome [15]: inactive
- outcome [16]: inactive
- fold change [5, 24]: 1.03 (inactive) and 0.881 (inactive)
- fold change [5, 21]: 1.13 and 1
- cell count [5, 22]: 6030 and 8340
- cell count [5, 23]: 5850 and 9460
- SSMD [18]: 3.32
- cell count [18]: 6730
- plate-normalised HSF1 focus index [18]: 1.2 (inactive)
- z-score [17, 25]: -0.115 (inactive)
- z-score [17, 26]: -0.259

SMILES: C=C[C@H]1CN2CCC1C[C@@H]2[C@@H](O)c1ccnc2ccccc12 (stereo partly drawn)
- survival [19]: 1.25 (inactive)
- parasite load remaining [20]: 79% (inactive)
- viability [20]: 73.5%
- outcome [8]: inactive
- AC50 [9]: 20.9 µM (active)
- outcome [10]: inactive
- outcome [12]: inactive
- outcome [13]: inactive
- AC50 [14]: 20.9 µM (active)
- outcome [15]: inactive
- outcome [16]: inactive

SMILES: C=CCN1CCc2cccc3c2[C@H]1Cc1ccc(O)c(O)c1-3
- period change [1]: 0.185 h (inactive)
- inhibition [2]: -3% (inactive)
- fluorescence ratio (interference) [3]: 1.1 (inactive)
- remaining activity [4]: 110% (inactive)

SMILES: COC12C(COC(N)=O)C3=C(C(=O)C(C)=C(N)C3=O)N1CC1C2N1C (stereo not drawn)
- AC50 [8]: 1.48 µM (active)

SMILES: C/C(=C\c1csc(C)n1)[C@@H]1C[C@@H]2O[C@]2(C)CCC[C@H](C)[C@H](O)[C@@H](C)C(=O)C(C)(C)[C@@H](O)CC(=O)O1
- AC50 [8]: 0.00263 µM (active)
- outcome [9]: inactive
- outcome [10]: inactive
- outcome [11]: inactive
- outcome [12]: inactive
- AC50 [13]: 0.00166 µM (active)
- outcome [14]: inactive

SMILES: C[C@]12CC[C@H]3[C@@H](CCC4=CC(=O)CC[C@@]43C)[C@@H]1CC[C@@H]2OC(=O)CCC1CCCC1
- outcome [8]: inactive
- AC50 [9]: 23.5 µM (active)
- outcome [10]: inactive
- outcome [11]: inactive
- outcome [12]: inactive
- outcome [14]: inactive
- outcome [16]: inactive

SMILES: CCCN(CCC)CCc1c[nH]c2ccc(C(N)=O)cc12
- period change [1]: 0.085 h (inactive)
- inhibition [2]: 0% (inactive)
- fluorescence ratio (interference) [3]: 1.1 (inactive)
- remaining activity [4]: 109% (inactive)

SMILES: Cc1ccccn1.[Cl][Pt][Cl].[NH2-]
- outcome [8]: inactive
- outcome [9]: inactive
- outcome [13]: inactive
- outcome [16]: inactive

SMILES: C[C@]12CC[C@@H]3c4ccc(OC(=O)N(CCCl)CCCl)cc4CC[C@H]3[C@@H]1CC[C@@H]2OP(=O)(O)O
- outcome [8]: inactive
- outcome [9]: inactive
- outcome [10]: inactive
- outcome [11]: inactive
- outcome [12]: inactive
- outcome [13]: inactive
- outcome [14]: inactive
- outcome [15]: inactive
- outcome [16]: inactive

SMILES: C/C=C(\C)C(=O)N[C@@H](c1ccccc1)[C@@H](O)C(=O)O[C@H]1C[C@@]2(O)[C@@H](OC(=O)c3ccccc3)[C@@H]3[C@]4(OC(C)=O)CO[C@@H]4C[C@H](O)[C@@]3(C)C(=O)[C@H](OC(C)=O)C(=C1C)C2(C)C
- AC50 [8]: 0.0132 µM (active)
- outcome [9]: inactive
- outcome [10]: inactive
- outcome [11]: inactive
- AC50 [13]: 0.0235 µM (active)
- outcome [14]: inactive
